Laboratory results published in PubChem BioAssay.
Active and inactive are the calls of the source.

Columns and labels:
[1] = tested on: PRMT1 (protein arginine N-methyltransferase 1); assay: small molecules binding arginine methyltransferase PRMT1 – biochemical, small-molecule microarray, 635 nm fluorescence, primary screen (AID 1088); settings: higher = more signal;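 further: binding of Prmt1 protein to compounds spotted on small-molecule microarray slides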
[2] = growth effects on S. cerevisiae YJM789 – YJM789 clinical isolate, OD600, 24 h, basal, primary screen (AID 1089); settings: higher = more signal, called active from +8 up or from −8 down;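 further: growth of clinical yeast isolate S. cerevisiae YJM 789 seeded 1000 cells per well; test concentration not given here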
[3] = S. pombe growth modifiers, basal conditions – strain 972, OD600, 24 h, no modulator, primary screen (AID 1090);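 further: basal condition with compound alone and no growth modifier present; test concentration not given here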; settings: S. pombe 972 growth, higher = more signal, called active from +8 up or from −8 down
[4] = budding yeast growth modifiers under rapamycin – strain BY4716, OD600, 96 h, primary screen (AID 1091); further: test concentration not given here; settings: S. cerevisiae BY4716 + rapamycin, higher = more signal, called active from +8 up or from −8 down
[5] = target: Torsin-1A-interacting protein 2 (Homo sapiens) (UniProt Q8NFQ8); assay: small molecules binding lysate-expressed LULL1 – cell lysate, human LULL1 lysate, 635/667 nm fluorescence, primary screen (AID 1092); settings: small-molecule microarray, hLULL1 lysate binding, 635 nm fluorescence; higher = more signal;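 further: probe is lysate of COS7 cells overexpressing human LULL1; score merges per-feature 667 nm fluorescence with signal-to-noise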
Torsin-1A-interacting protein 2 (Homo sapiens), sequence (Q8NFQ8 whole entry, looked up): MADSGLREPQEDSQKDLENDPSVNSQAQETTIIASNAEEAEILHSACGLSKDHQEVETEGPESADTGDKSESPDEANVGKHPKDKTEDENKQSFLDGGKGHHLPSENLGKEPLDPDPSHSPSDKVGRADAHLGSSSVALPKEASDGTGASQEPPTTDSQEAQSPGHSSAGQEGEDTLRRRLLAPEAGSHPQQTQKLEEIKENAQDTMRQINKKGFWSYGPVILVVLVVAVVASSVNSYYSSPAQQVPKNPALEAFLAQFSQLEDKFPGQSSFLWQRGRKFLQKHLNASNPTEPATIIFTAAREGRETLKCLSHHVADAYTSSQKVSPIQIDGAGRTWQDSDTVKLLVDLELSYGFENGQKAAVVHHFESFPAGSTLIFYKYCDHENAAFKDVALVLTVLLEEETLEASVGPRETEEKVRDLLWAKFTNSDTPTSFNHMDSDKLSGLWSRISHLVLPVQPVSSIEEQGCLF

[6] = optical density change of DRC41 E. coli – strain DRC41, OD650, 24 h, E. coli filamentation project, primary screen (AID 1093);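 further: MC1000 strain lacking acrAB efflux and sulA so SOS filamentation is blocked; test concentration not given here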; settings: E. coli DRC41 growth, higher = more signal, called active from +8 up or from −8 down
[7] = probe aLefty2 binding to arrayed compounds – biochemical, biotinylated probe, 635/667 nm fluorescence, primary screen (AID 1094); settings: small-molecule microarray, higher = more signal;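 further: score merges spot fluorescence near 667 nm with spot signal-to-noise ratio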
[8] = tested on: Noggin (protein binding on small-molecule microarray); assay: small molecules binding Noggin protein – biochemical, 635/667 nm fluorescence, primary screen (AID 1095); settings: 635 nm fluorescence, higher = more signal;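 further: score merges 667 nm feature fluorescence with signal to noise over triplicate slides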
[9] = target: Neurogenic locus notch homolog protein 3 (Homo sapiens) (UniProt Q9UM47); assay: small molecules binding NOTCH3 protein – biochemical, 635/667 nm fluorescence, primary screen (AID 1096); settings: small-molecule microarray, 635 nm fluorescence, higher = more signal
Neurogenic locus notch homolog protein 3 (Homo sapiens), sequence (Q9UM47 whole entry, looked up): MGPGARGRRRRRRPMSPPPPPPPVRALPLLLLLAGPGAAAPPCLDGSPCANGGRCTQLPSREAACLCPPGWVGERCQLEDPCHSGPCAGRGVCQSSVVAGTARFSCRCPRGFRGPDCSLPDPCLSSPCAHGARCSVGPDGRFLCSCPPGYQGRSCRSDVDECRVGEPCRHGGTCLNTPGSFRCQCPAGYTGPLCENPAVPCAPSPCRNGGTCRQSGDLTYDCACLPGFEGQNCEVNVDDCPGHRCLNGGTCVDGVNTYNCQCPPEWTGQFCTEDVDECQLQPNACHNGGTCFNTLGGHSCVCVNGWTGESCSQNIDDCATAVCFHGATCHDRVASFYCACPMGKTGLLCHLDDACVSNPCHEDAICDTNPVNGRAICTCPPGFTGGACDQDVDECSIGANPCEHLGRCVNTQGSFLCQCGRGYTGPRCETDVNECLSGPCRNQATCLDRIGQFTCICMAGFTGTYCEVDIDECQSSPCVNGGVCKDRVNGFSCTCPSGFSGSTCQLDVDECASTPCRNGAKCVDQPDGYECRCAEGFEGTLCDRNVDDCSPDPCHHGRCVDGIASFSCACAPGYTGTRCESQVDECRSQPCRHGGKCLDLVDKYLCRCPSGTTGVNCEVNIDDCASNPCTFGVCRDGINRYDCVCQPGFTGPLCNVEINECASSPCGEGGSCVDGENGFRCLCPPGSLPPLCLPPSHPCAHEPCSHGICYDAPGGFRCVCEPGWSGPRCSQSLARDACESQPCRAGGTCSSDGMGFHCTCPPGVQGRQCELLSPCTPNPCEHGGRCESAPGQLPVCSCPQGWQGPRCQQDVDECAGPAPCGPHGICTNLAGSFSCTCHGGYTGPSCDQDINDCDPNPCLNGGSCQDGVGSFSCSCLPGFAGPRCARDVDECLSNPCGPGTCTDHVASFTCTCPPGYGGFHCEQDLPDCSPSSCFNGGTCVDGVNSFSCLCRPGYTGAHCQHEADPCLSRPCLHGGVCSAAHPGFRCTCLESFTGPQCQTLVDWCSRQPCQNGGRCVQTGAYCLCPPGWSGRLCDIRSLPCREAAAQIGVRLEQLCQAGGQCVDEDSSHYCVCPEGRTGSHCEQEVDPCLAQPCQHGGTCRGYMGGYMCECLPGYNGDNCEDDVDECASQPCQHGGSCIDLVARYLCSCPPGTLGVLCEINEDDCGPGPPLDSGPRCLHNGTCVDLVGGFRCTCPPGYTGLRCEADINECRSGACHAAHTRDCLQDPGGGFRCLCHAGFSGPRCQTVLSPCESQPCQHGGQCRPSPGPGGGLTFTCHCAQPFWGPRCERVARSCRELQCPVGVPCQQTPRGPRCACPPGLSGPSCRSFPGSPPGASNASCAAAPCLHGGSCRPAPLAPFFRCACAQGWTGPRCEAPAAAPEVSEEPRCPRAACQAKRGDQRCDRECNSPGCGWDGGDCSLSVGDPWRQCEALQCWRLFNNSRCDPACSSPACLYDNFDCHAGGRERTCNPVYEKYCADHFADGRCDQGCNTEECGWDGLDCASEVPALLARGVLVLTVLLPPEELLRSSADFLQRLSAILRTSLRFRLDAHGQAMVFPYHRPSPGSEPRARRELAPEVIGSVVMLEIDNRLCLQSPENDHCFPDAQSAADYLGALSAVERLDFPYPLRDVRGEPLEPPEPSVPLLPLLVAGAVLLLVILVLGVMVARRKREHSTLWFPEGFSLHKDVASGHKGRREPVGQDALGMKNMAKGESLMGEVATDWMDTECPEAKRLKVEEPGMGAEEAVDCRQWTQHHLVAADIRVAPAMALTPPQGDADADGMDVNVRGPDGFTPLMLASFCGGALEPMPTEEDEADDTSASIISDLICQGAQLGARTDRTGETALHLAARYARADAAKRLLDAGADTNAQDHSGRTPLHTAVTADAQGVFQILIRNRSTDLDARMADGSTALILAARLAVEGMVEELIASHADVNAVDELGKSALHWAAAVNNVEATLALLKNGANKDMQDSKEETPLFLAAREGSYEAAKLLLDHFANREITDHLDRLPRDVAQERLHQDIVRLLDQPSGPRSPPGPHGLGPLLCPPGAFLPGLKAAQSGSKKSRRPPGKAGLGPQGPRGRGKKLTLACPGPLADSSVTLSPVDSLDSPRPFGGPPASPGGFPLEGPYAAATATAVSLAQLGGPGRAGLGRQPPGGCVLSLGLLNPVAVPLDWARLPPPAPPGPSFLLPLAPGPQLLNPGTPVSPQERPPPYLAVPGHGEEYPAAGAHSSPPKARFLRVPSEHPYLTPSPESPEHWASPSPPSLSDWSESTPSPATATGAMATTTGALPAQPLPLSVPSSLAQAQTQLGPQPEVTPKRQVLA

[10] = probe aEGFR binding to arrayed compounds – biochemical, biotinylated probe, 635/667 nm fluorescence, primary screen (AID 1097); settings: small-molecule microarray, higher = more signal;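 further: probe is a biotinylated anti-EGFR antibody binding compounds printed on slides; score combines fluorescence near 667 nm and signal to noise of each spot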

CCCCN1CC=CC23O[C@@H]4/C=C\CCC(C)OC(=O)C4[C@H]2C(=O)N(CCCCCCO)[C@@H]3C1=O (stereo not given in full)
composite z-score [1]: -0.969
z-score [2]: -0.287 (inactive)
z-score [3]: -0.737 (inactive)
z-score [4]: 0.045 (inactive)
composite z-score [5]: 1.4
z-score [6]: 0.272 (inactive)
composite z-score [7]: -0.212
composite z-score [8]: -0.806
composite z-score [9]: -0.407
composite z-score [10]: -0.313

COC(=O)[C@@]1(Cc2ccccc2)[C@H]2c3cc(C(=O)N4CCCC4)[nH]c3C[C@H]2CN1C(=O)c1ccccc1
composite z-score [1]: -1.74
z-score [2]: -0.202 (inactive)
z-score [3]: 1.02 (inactive)
z-score [4]: 0.0237 (inactive)
composite z-score [5]: 3.51
z-score [6]: -0.156 (inactive)
composite z-score [7]: 0.134
composite z-score [8]: -0.463
composite z-score [9]: -0.0434
composite z-score [10]: -0.122

[N-]=[N+]=Nc1ccccc1C[C@@]1(C(=O)O)N=C(c2ccc(OCCCO)cc2)O[C@@H]1c1ccccc1
composite z-score [1]: 0.616
z-score [2]: -0.0525 (inactive)
z-score [3]: -0.85 (inactive)
z-score [4]: -1.45 (inactive)
composite z-score [5]: 3.43
z-score [6]: -0.0393 (inactive)
composite z-score [7]: 0.0917
composite z-score [8]: -0.272
composite z-score [9]: 0.697
composite z-score [10]: -0.0952

C=C[C@@H](C)[C@H](OC(=O)Nc1ccc(SC)cc1)c1ccc(OCCO)cc1
composite z-score [1]: -0.0446
z-score [2]: 0.103 (inactive)
z-score [3]: -1.02 (inactive)
z-score [4]: -0.32 (inactive)
composite z-score [5]: 0.721
z-score [6]: 1.18 (inactive)
composite z-score [7]: -0.136
composite z-score [8]: 0.362
composite z-score [9]: 0.405
composite z-score [10]: -0.105

[N-]=[N+]=NCc1ccccc1[C@H]1OC(c2ccc(OCCCO)cc2)=N[C@@]1(CCS(=O)(=O)c1ccccc1)C(N)=O
composite z-score [1]: 1.47
z-score [2]: 0.0249 (inactive)
z-score [3]: -0.131 (inactive)
z-score [4]: -0.595 (inactive)
composite z-score [5]: 3.36
z-score [6]: -0.199 (inactive)
composite z-score [7]: 0.074
composite z-score [8]: 0.086
composite z-score [9]: 0.861
composite z-score [10]: 0.0929
